# ANO1 activ = activators or potentiators of mouse TMEM16A chloride channel; HEK293 TMEM16A/YFP-H148Q/I152L, iodide quench fluorescence; stronger effect = lower value; actives 0.3% (n = 340,000); B-score at 10 µM; AID 623877; Q8BHY3;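 active means fluorescence-ratio B-score plate-corrected deviation score at least 3 library SD below zero, with starting fluorescence score within 5 deviations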;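 further: channel opened by trigger with iodide after compound preincubation; score built on the fluorescence ratio of max minus min over baseline; more negative score means more quench and so TMEM16A activation or potentiation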
# PHOSPHO1 block = inhibitors of human PHOSPHO1 phosphatase; inhibition, % at 13.3 µM; AID 1565; recombinant PHOSPHO1, absorbance phosphatase assay; Q8TCT1; actives 1.1% (n = 290,000); in the data active means inhibition above about 60%
# CHT PAM = human CHT allosteric activation; B-score at 10 µM; actives 0.49% (n = 310,000); Q9GZV3; CHT-expressing cells, membrane potential dye, choline EC20; stronger effect = higher value; LV-AA mutant CHT in HEK293 cells;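 active means initial fluorescence not abnormally high and integrated response B-score, plate-corrected, over 3 SD above library mean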
# Target sequence (Q9GZV3 whole entry, looked up): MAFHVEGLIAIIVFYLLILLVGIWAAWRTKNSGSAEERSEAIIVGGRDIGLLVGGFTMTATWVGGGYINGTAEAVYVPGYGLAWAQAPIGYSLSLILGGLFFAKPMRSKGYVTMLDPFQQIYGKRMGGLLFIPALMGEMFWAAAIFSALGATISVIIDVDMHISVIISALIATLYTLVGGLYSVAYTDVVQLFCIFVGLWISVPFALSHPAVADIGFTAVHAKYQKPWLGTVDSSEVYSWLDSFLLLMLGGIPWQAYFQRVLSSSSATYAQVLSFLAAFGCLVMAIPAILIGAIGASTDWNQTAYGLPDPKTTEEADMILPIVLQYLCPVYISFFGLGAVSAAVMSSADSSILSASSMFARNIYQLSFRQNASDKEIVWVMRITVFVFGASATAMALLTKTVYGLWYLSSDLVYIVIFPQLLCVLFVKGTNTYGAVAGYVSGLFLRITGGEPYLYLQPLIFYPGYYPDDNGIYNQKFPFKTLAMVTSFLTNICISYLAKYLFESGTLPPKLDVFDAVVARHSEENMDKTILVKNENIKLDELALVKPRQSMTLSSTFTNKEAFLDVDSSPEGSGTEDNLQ
# CHT inh = inhibits the human high affinity choline transporter; Q9GZV3; CHT-expressing cells, membrane potential dye, choline response; stronger effect = lower value; B-score at 10 µM; actives 0.86% (n = 310,000);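 active means B-score over 3 SD under the library average, and starting fluorescence ratio not unusually high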;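 further: choline stimulus applied at its EC90 after an EC20 pre-addition; B-score computed on integrated fluorescence ratio after choline addition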
# ANO1 block = blocks the mouse calcium-activated chloride channel TMEM16A | normalized B-score (activity score, 25-100; higher = stronger inhibition) at 10 µM | AID 588511 | actives 1.2% (n = 310,000) | HEK293 TMEM16A/YFP iodide influx fluorescence, ionomycin;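 active means ratio plate-corrected score three or more library SD toward inhibition, starting fluorescence score within five deviations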;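 further: score derived from kinetic fluorescence span divided by baseline fluorescence per well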
# HDAC3 inhib = human HDAC3 inhibition | inhibition, % at 8.3 µM | actives 0.15% (n = 320,000) | O15379 | AID 2718 | recombinant HDAC3, fluorogenic peptide/trypsin coupled, fluorescence; in the data active means inhibition above about 26%, passing the limit was not always enough; inconclusive means no clear call, values can overlap the other calls
# CHT activ conf = human CHT activation, confirmatory screen; shares compounds with CHT PAM; CHT-expressing cells, membrane potential dye fluorescence (FDSS); % of choline EC20–EC90 response window; HEK293 expressing CHT LV-AA mutant; choline added at its EC20; activation, % at 10 µM; actives 91% (n = 2,500); AID 504833;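 active means primary screen active, with duplicate mean activation above negative control mean plus 3 SD, cut at about 11% in these data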
# HEK293 MP dye = CHT activator counter-screen hit in parental HEK293 cells. shares compounds with CHT PAM. membrane potential dye fluorescence (FDSS); measured after EC20 choline addition. ratio readout change at 10 µM, hits read low. actives 62% (n = 2,500);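 active means duplicate-averaged ratio beyond 3 SD from buffer wells, up or down, though filed actives are nearly all decreases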
# Active calls of the source: *; i = inactive; ? = inconclusive; nt = no result shown. Shown are actives, neighbours in structure and some others; about 3.2% of the full set was active somewhere.
SMILES,ANO1 activ,PHOSPHO1 block,CHT PAM,CHT inh,ANO1 block,HDAC3 inhib,CHT activ conf,HEK293 MP dye
Cc1csc2c(C#N)c(=O)c3c(n12)CCC3,i,-23,6.6*,i,i,-1,49*,-41*
CSc1nc2c(c(=O)n1C)SC(C)C2 (centres undefined),i,26,i,i,i,10,nt,nt
COc1ccc(Cl)cc1C(=O)Nc1ccncc1,i,13,i,i,i,1,60*,-42*
Cc1cc(N2CCN(C(=O)Nc3ccccc3C#N)CC2)c2ccccc2n1,i,14,i,i,i,0,56*,-82*
Cc1ccc2nc(-c3ccccc3)c(-c3ccccc3)nc2c1,i,29,i,i,i,-2,nt,nt
CCc1nc(N2CCN(C(=O)c3ccco3)CC2)c2c3c(sc2n1)CCCC3,i,38,i,i,i,3,nt,nt
COc1ccc(N2CCN(C(=O)C3CCCN(c4ncnc5c4nc4n5CCCCC4)C3)CC2)cc1 (centres undefined),i,43,i,i,i,-2,nt,nt
Cc1nn(-c2ccccc2)c(C)c1/C=N/n1cnnc1,i,8,i,i,i,2,nt,nt
Cc1ccc2cc(C(c3nnnn3Cc3ccccc3)N3CCN(c4ccccc4)CC3)c(=O)[nH]c2c1 (centres undefined),i,-44,i,i,i,3,nt,nt
CNC(=O)/C(C#N)=C/c1c(N2CCCCCC2)nc2ccccn2c1=O,i,33,6.4*,i,i,-136,-2,-36*
COc1cccc(N2CCN(C(=O)c3ccc(CS(=O)c4ccccc4Cl)o3)CC2)c1 (centres undefined),i,42,i,i,i,5,50*,i
NC(=O)C1CCN(C(=O)Cc2ccc(-c3ccccc3)cc2)CC1,i,26,i,i,i,-10,nt,nt
Cc1c(C(=O)N/N=C/c2cccnc2)sc(=S)n1C,i,7,i,i,i,12,41*,-41*
CCn1c(=O)c(C(=O)NNC(=O)c2cccc(Cl)c2)c(O)c2ccccc21,i,36,i,i,i,2,nt,nt
COc1cc(OC)c2nc(C)c3c(c2c1)N(c1ccc(O)cc1)CC3,i,16,6.4*,i,i,-8,34*,-42*
O=C(O)CCCCCn1c(SCC(=O)c2ccc(O)c(O)c2)nc2ccsc2c1=O,i,5,i,i,i,2,nt,nt
CC(C)(C)C(=O)NCCCc1nc2ccccc2n1CCCOc1ccc(Cl)cc1,i,-36,12*,i,i,11,10,i
CC[n+]1cc(-c2ccccc2)nc(N2CCOCC2)n1,i,100*,i,i,i,3,41*,-39*
CN(C)CC1CCCCC1C1(O)c2ccccc2CSc2sccc21 (centres undefined),i,-1,i,i,i,9,13*,i
CC(C)CCC(CCNCc1ccccn1)c1ccc(Cl)cc1 (centres undefined),i,15,i,i,i,2,33*,i
N=c1n(CCN2CCCCC2)c2ccccc2n1CC(O)c1cccc(Br)c1 (centres undefined),i,-6,11*,i,i,3,37*,i
CCOC(=O)c1nc(-c2ccc(OC)c(OC)c2)cnc1C#N,i,-6,i,i,i,-3,nt,nt
Cc1nnc(N2CCC(C(=O)N3CCCCC3)CC2)c2nn(-c3ccc(Cl)cc3)c(C)c12,i,-4,i,i,i,-4,39*,i
CCCC(=O)N/C(N)=N/c1nc(C)c2ccccc2n1,i,15,i,i,i,-12,36*,-46*
O=C1COc2ccccc2N1Cc1ccccc1Cl,i,-28,i,i,i,4,nt,nt
SMILES,ANO1 activ,PHOSPHO1 block,CHT PAM,CHT inh,ANO1 block,HDAC3 inhib,CHT activ conf,HEK293 MP dye
COc1cccc(CNC(=O)C2CCN(S(=O)(=O)c3ccc(F)cc3)CC2)c1,i,0,nt,nt,nt,nt,nt,nt
Brc1c(CSc2nc3ccccc3s2)nc2ncccn12,i,19,i,i,i,-2,nt,nt
C=CCn1c(SCC(=O)Nc2sc(C)c(C)c2C(=O)OCC)nnc1-c1sc(N)nc1C,i,-14,i,i,i,-1,nt,nt
O=C(Cc1ccc(Br)cc1)Nc1cccc(-c2cn3c(n2)SCC3)c1,i,-47,i,i,i,4,nt,nt
Cc1cc(C)c(/C=N/NC(N)=O)c(C)c1/C=N/NC(N)=O,i,14,6.4*,i,i,5,47*,-62*
CCCOc1c(OC)cccc1C1CC(=O)Nc2cc3c(cc21)OCCO3 (centres undefined),i,-12,i,i,i,13,10,i
CN(C)c1cc[n+](Cc2c(Cl)cccc2Cl)cc1,i,-17,6.8*,i,i,-1,43*,-46*
O=C(N/N=C/c1ccc([N+](=O)[O-])o1)c1ccncc1,i,41,i,i,i,-1,56*,-47*
COc1ccc(CNCCC(c2ccccc2)c2ccc(OC(C)C)cc2)cc1OC (centres undefined),i,16,7.5*,i,i,-1,8,i
O=C(OCc1c(F)cccc1Cl)c1cnc2ccccc2n1,i,32,i,i,i,-5,nt,nt
COc1ccc(C(=O)C(CCC(CNC(C)(C)C)C(=O)c2ccc(OC)cc2)CNC(C)(C)C)cc1 (centres undefined),i,0,6.6*,i,i,6,28*,i
COc1ncnc2c1oc1nc(C)c3c(c12)CC(C)(C)OC3,i,-10,i,i,i,3,nt,nt
COc1ccc(C(CC(=O)N2CCCC(C)C2)c2c(OC)cc(OC)c3c(-c4ccccc4)cc(=O)oc23)cc1 (centres undefined),i,18,i,i,i,?,5,i
C=CCn1c(SCCN2CCCC2)nc2c([nH]c3ccccc32)c1=O,i,-13,6.5*,i,i,-3,40*,-41*
O=C(Nc1cccnc1)c1ccc2c(c1)C(=O)N(Cc1cccnc1)C2=O,i,11,i,i,i,-1,16*,-39*
CCCCNS(=O)(=O)c1ccc2nc(SCC(N)=O)[nH]c2c1,i,4,i,i,i,nt,nt,nt
CC(C)(C)OC(=O)NCCCCCc1nnc(SCc2ccccc2F)o1,i,37,i,i,i,9,nt,nt

# Screening results deposited in PubChem BioAssay by several laboratories.
